# High-throughput results (PubChem BioAssay)
# Proteasome disasm = blocks ATP-dependent breakdown of the yeast 26S proteasome; AID 751; inhibition of disassembly, % (test concentration not listed); 24,000 tested, 0.2% active; anti-FLAG beads, GFP-proteasome disassembly, flow cytometry;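 active = inhibition of disassembly above about 33%, limit read from the data; inconclusive = likely self-fluorescent, control bead median signal at least 40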;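 also: plate controls were ATP control with full disassembly for no effect and ATP-gamma-S intact proteasomes for full effect; higher percent means more bead fluorescence retained so stronger block of disassembly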
# VLA-4 allo ag = allosterically activates the human VLA-4 integrin | P13612 | Jurkat cells, LDV-FITC binding, flow cytometry | activation, % at 10 µM (by protocol) | 24,000 tested, under 10 active;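 active = fluorescent ligand binding to cells raised by more than 40% of the manganese-induced maximum; inconclusive = compound's own fluorescence above 85% of the ligand control signal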;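 also: 0% = ligand binding without compound and 100% = manganese-stimulated maximal binding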
# VLA-4 antagonist = blocks LDV-FITC ligand binding to Mn2+-activated human VLA-4 integrin; P13612; Jurkat cells, LDV-FITC binding with Mn2+, flow cytometry; 100% = Mn2+-driven binding gain fully reversed; inhibition, % at 10 µM (by protocol); 24,000 tested, 0.2% active; AID 529;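 active = inhibition above 50%; inconclusive = compound itself fluorescent, judged against control cell fluorescence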;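 also: 0% = Mn2+ stimulated cells lacking compound and 100% = ligand binding without Mn2+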
# Jurkat autofluor = autofluorescence counter-screen for VLA-4 integrin assays; Jurkat cells, compound autofluorescence, flow cytometry; hits give high values; 1 = vehicle-only cell background; fluorescence ratio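 (tested at 10 µM compound in the well)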; 24,000 tested, 0.61% active;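 active = fluorescence ratio above 2.44, which is 1 plus 3 SD of all ratios; inconclusive = signal too bright to measure linearly, ratio around 10 or more; inactive = fluorescence ratio below 2.44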;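 also: green fluorescence of cells measured with 488 nm excitation and 530 nm emission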
# Prostate diff = activators of LNCaP prostate cell differentiation; AID 795; flow cytometry side scatter, 4 d; side scatter shift, % at 10 µM; 24,000 tested, 0.56% active;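 active = side scatter shift above 30%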;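 also: androgen-responsive LNCaP prostate cancer cells in charcoal-stripped serum medium; percent of cells past a gate set so DMSO wells show 10% shift; higher shift means more granular cells and more differentiation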
# Starred values were filed as active, the others as inactive; ? = inconclusive. An excerpt weighted towards active compounds, which were near 1.6% of everything screened.
SMILES,Proteasome disasm,VLA-4 allo ag,VLA-4 antagonist,Jurkat autofluor,Prostate diff
CC1=C(C(=O)N2CCc3ccccc32)C2(CCC(C)CC2)OC1=O (stereo unspecified),3,?,?,6*,6
O=C(NCCN1CCOCC1)c1nn2c(c1Cl)NC(c1ccccc1)CC2C(F)(F)F (stereo unspecified),1,4,-4,1,11
O=C(Nc1ccccc1)C1=C(O)CC(c2ccoc2)CC1=Nc1ccccc1 (stereo unspecified),4,?,?,1.9,2
Cc1oc(-c2ccc(Cl)cc2)nc1CN1CCC(C(=O)N2CCN(Cc3ccccc3)CC2)CC1,32,?,?,1.2,78*
COc1ccc(CNC(=O)c2cc(C3CC3)on2)cc1,1,2,6,1,11
CCOC(=O)c1ccccc1NC(=O)Cn1c(-c2nonc2N)nc2ccccc21,7,?,?,1.3,32*
CC(=O)N1CCC(N(CCCOC(C)C)C(=O)Nc2ccc(Cl)cc2)CC1,1,-2,10,1.1,10
CN(C)CCCC1(c2ccc(F)cc2)OCc2cc(C#N)ccc21 (stereo unspecified),1,8,-31,1,3
COc1ccc(S(=O)(=O)n2nc(OC(=O)c3c(-c4ccccc4Cl)noc3C)cc2N)cc1,1,-4,9,0.94,4
COc1ccc(CNC(=O)c2onc(C)c2Cl)cc1,124*,?,?,1.1,4
CC(=O)c1c(C)[nH]c(C(=O)N2CCN(C(=O)c3ccco3)CC2)c1C,0,?,?,1,2
Cc1oc(-c2ccc(Cl)cc2)nc1CN1CCC(C(=O)N2CCc3ccccc3C2)CC1,-1,?,?,1.3,11
CCOC(=O)N1CCN(C(=O)CCCn2nc(C)c3sc4ccccc4c3c2=O)CC1,1,3,4,1.1,10
Cc1oc(-c2cccc(Cl)c2)nc1CN1CCC(C(=O)N2CCN(c3ccccc3F)CC2)CC1,9,-7,18,1.2,34*
COc1ccc(CNC(=O)c2cnn3c(C(F)F)cc(C)nc23)cc1OC,0,4,-27,1.1,1
O=C(O)CCCNc1cc(N2CCC3(CC2)OCCO3)c2noc3c2c1C(=O)c1ccccc1-3,-3,?,?,5.2*,5
CC(C)(C)NC(=O)NC(=O)COc1ccccc1C#N,11,?,?,4*,11
O=C(Nc1ccccc1)C1=C(O)CC(c2ccco2)CC1=Nc1ccccc1 (stereo unspecified),47*,-7,9,1.4,4
NC(=O)c1oc2ccccc2c1NC(=O)c1nc2ccccc2s1,10,?,?,5.4*,22
COc1ccc(C2C=C(c3ccc(Br)s3)Nc3ncnn32)cc1OC (stereo unspecified),4,?,?,3.3*,4
CCOC(=O)N1CCC(NS(=O)(=O)c2cc(Br)cc3c2N(C(=O)CC)CC3)CC1,-1,-2,-7,1,4
CCC(=O)Nc1nonc1-c1nc2ccccc2n1CC(C)C,-1,?,?,1.1,1
CC(=O)c1c(C)[nH]c(C(=O)N2CCc3ccccc3C2)c1C,-2,1,60*,1,13
c1ccc(CCNc2nc3ccccc3n3nnnc23)cc1,1,?,?,9.2*,4
c1ccc(N2CCN(c3nc4ccccc4n4nnnc34)CC2)cc1,-3,?,?,?,3
SMILES,Proteasome disasm,VLA-4 allo ag,VLA-4 antagonist,Jurkat autofluor,Prostate diff
O=C(NCC12CC3CC(CC(C3)C1)C2)c1nn2c(c1Cl)NC(c1ccco1)CC2C(F)(F)F (stereo unspecified),9,8,55*,1.2,25
CCOCC(=O)Nc1c(C(=O)OCC)oc2ccccc12,-1,1,7,1.1,6
CCc1nc(SCc2cc(Cl)ccc2OC)n[nH]1,-3,3,-19,1,13
COc1cccc(NC(=O)CN2C(=O)COc3ccc(Cl)cc32)c1,1,1,-4,1,9
COc1cccc(C2C=C(c3cccs3)Nc3ncnn32)c1OC (stereo unspecified),1,-1,17,1.1,10
O=S(=O)(c1ccc2oc(-c3ccncc3)nc2c1)c1ccc2oc(-c3ccncc3)nc2c1,1,0,-16,1,11
CC1CCCN(C(=O)Cn2c(-c3nonc3N)nc3ccccc32)C1 (stereo unspecified),-3,?,?,3*,12
